Compounds with a hit are over-represented: about 3.5% of the library has one in this group of screens.
Pf apPOL block: Pf-apPOL DNA polymerase inhibition. Recombinant Pf-apPOL, molecular beacon fluorescence, 1.5 h. inhibition, % at 10 µM. actives 0.25% (n = 210,000). AID 1794808
mHTT-CaM PPI inh: mHTT-calmodulin interaction abrogation; P42858; AlphaScreen His-mHTT/GST-CaM binding, luminescence; inhibition, % at 15 µM; actives 3.6% (n = 190,000); AID 1671202
Each line names hits and unclear results; the compound was inactive in the other large screens; ! = a repeat was not active. Cut-off read from the data, not from the text of the source: active = inhibition above about 50%; inactive = the rest.

O=[N+]([O-])c1ccccc1S(=O)(=O)Nc1ccc(Nc2ccccc2)cc1	mHTT-CaM PPI inh 90
COc1cc(OC)cc(C2=NC3(CCCC3)N(C(=O)c3ccc(OC)c(OC)c3)C2=S)c1	mHTT-CaM PPI inh 85.1
CN(C)CCCN(C(=O)c1nc2ccccc2s1)c1nc2c(Cl)cccc2s1	none
CCn1cnc2cc(NCc3ccc(Cl)cc3)ccc21	none
CC(C)Oc1ccc(C(=O)Nc2c3c(nn2C(C)(C)C)CS(=O)C3)cc1 (stereo unspecified)	none
COc1ccc(C2=N/C(=C\c3ccccc3C(F)(F)F)C(=O)O2)cc1OC	none
Cc1ccc(C(=O)NCc2ccc(N3CCCCCC3)nc2)cc1F	none
CC1CCN(CC2CCN(S(=O)(=O)c3cccc4cccnc34)CC2)CC1	none
COc1ccc(C(F)(F)F)cc1NC(=O)C1CCCN(c2ccc(-c3ccco3)nn2)C1 (stereo unspecified)	mHTT-CaM PPI inh 77
COc1cc2c(cc1OC)C(C(=O)NCCc1cccc(C)c1)C1c3ccccc3CCN1C2=O (stereo unspecified)	mHTT-CaM PPI inh 89
Cc1ccc(Cn2c(=O)cc(C(=O)N3CCC4(CC3)OCCO4)c3ccccc32)cc1	mHTT-CaM PPI inh 59.0
Cc1cc2c3c(C)n(C)c(C)c3c(C)nn2c1	mHTT-CaM PPI inh 79
Cc1cccc(C)c1NC(=O)CN(C)S(=O)(=O)c1ccc2[nH]c3c(c2c1)CCCC3	none
Cc1cccc(CNC(=O)c2nn(C)c3c2CN(C(=O)CC(C)C)CC3)c1	none
CC(NCC(O)Cn1c2ccccc2c2ccccc21)C(=O)O (stereo unspecified)	none
Cc1ccccc1C(=O)N1CCN(c2ccc(NC(=O)C(C)(C)C)cn2)CC1	none
O=C(C1CCN(Cc2c(F)cccc2Cl)CC1)N1CCCC1	none
Cc1cc(C)cc(NC(=O)Cn2nc3c(cc2=O)CCCC3)c1	none
CC1CN(S(=O)(=O)c2ccc3[nH]c4c(c3c2)CCCC4)c2ccccc2O1 (stereo unspecified)	mHTT-CaM PPI inh 96
O=S(=O)(Nc1ccc(Nc2ccccc2)c(NS(=O)(=O)c2ccccc2)c1)c1ccccc1	mHTT-CaM PPI inh 63
O=C(NC(NCc1ccco1)(C(F)(F)F)C(F)(F)F)c1cccnc1	none (no result: mHTT-CaM PPI inh)
O=C1NC(=O)/C(=C/c2ccccc2OCc2ccc([N+](=O)[O-])cc2)S1	none
Cc1ccc(/C=C2\Sc3ccccc3N(CC(=O)NCc3ccccn3)C2=O)cc1	mHTT-CaM PPI inh 80
CC(C)(C)n1nc2c(c1NC(=O)c1cc([N+](=O)[O-])ccc1Cl)CSC2	none
O=C(CCCn1cnc([N+](=O)[O-])n1)Nc1ccc([N+](=O)[O-])cc1Cl	none
CCCn1cc2c3c(cccc31)CN(C(=O)c1ccccc1F)CC2	mHTT-CaM PPI inh 51.5
Cc1ccc(C2CC(c3cccc(C)c3)=NN2C(=O)CN2CCOCC2)cc1 (stereo unspecified)	mHTT-CaM PPI inh 85
O=S(=O)(NCC#CCN1CCc2ccccc2C1)c1cccs1	none
Cc1ccc([C@H]2C[C@H](O)[C@@H](n3cc(-c4ccc(F)cc4)nn3)CN2C(=O)C2CCCCC2)cc1	mHTT-CaM PPI inh 74
CC(=O)C1=C(C)NC(SCC(=O)c2ccc(C)cc2)=C(C#N)C1c1ccco1 (stereo unspecified)	none
CCOc1cc(/C=C2\C(=O)ON=C2C)cc(Cl)c1OCc1cccc(F)c1	mHTT-CaM PPI inh 87
O=C(CN1C(=O)/C(=C/c2ccc(Cl)cc2)Sc2ccccc21)NCc1ccccn1	mHTT-CaM PPI inh 54
Cc1cccc(NC(c2cccc(Cl)c2)c2ccc3cccnc3c2O)n1 (stereo unspecified)	mHTT-CaM PPI inh 98
O=C1NN(c2ccccc2)C(=O)C2C(c3ccccc3)C=CC(c3ccccc3)C12 (stereo unspecified)	none
Cc1nc(Cn2cccc2C(=O)NC2CCCCC2)no1	none
Cc1nc(C(=O)Nc2ccccc2)c(C)n1C1CCN(S(C)(=O)=O)CC1	none
Cc1ccc(-n2[nH]c3c(cnc4ccc(C(=O)N5CCCCC5)cc43)c2=O)cc1C	none
Cc1cc(CNC(=O)C(=O)NCc2cccs2)c(C)o1	none
CCOC(=O)C(C)Oc1ccc2cc(-c3ccc(OC)c(OC)c3)c(=O)oc2c1 (stereo unspecified)	none
CSc1ccccc1NC(=O)C(c1ccccc1)c1ccccc1	none
OC(C#CC(O)(c1ccccc1)c1ccccc1)(c1ccccc1)c1ccccc1	none (no result: mHTT-CaM PPI inh)
Cc1ccc(S(=O)(=O)N2CCC(=O)N([C@H](COCc3cccc(C)c3)Cc3ccccc3)CC2)cc1	none
Cc1ccc(NC(=O)Cn2c(=O)n(C3CCCCC3)c3ncccc32)c(C)c1	none
O=C(Nc1nc(-c2ccccc2)cs1)c1ncn[nH]1	none
COc1cc(C)c(S(=O)(=O)n2cnc3cc(C)c(C)cc32)cc1C	mHTT-CaM PPI inh 67.0
CCCCN1C(=O)N(c2nnc(C(C)(C)C)s2)C(O)C1c1ccc(Cl)c(Cl)c1 (stereo unspecified)	none (no result: mHTT-CaM PPI inh)
COc1cccc(N2CCN(S(=O)(=O)c3ccc4[nH]c5c(c4c3)CCCC5)CC2)c1	mHTT-CaM PPI inh 55
O=[N+]([O-])c1ccc2c(c1)C1C=CCC1C(C1CC=CCC1)N2 (stereo unspecified)	none (no result: Pf apPOL block)

High-throughput results: PubChem BioAssay, University of Kansas High Throughput Screening Laboratory
